In PubChem BioAssay AID624495 (National Center for Advancing Translational Sciences (NCATS), 2012) one finds Potency data, which are given here for 12 compounds.

SMILES strings stand for the structures. Inconclusive results are not listed. Calls of active or inactive are those of the source. The call rests on the fitted dose curve; in most records, active means well fitted inhibition curve with a large enough effect; inconclusive means small, poorly fitted or top-dose-only effect, or another doubt; inactive means flat fitted curve, though single readings scatter.

Chain of D(2) dopamine receptor (Homo sapiens) (P14416 whole entry, looked up): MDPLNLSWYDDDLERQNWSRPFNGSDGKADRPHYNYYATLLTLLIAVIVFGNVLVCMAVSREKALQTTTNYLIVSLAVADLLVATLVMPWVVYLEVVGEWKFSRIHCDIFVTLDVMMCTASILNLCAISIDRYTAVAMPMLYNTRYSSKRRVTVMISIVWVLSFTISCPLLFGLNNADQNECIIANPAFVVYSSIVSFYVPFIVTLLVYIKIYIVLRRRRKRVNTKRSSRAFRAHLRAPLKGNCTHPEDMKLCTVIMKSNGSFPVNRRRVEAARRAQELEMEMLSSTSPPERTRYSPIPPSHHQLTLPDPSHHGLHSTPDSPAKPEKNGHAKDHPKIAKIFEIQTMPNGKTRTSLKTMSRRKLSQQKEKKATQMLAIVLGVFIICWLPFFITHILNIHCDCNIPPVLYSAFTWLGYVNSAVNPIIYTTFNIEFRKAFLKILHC

The assay addresses D(2) dopamine receptor (Homo sapiens) (UniProt P14416). The assay is described as follows: HTS Assay for Allosteric Antagonists of the Human D2 Dopamine Receptor: SAR in D2 Beta Arrestin Assay. To be noted: DiscoveRx PathHunter D2 beta-arrestin recruitment, luminescence. The source says:
There is great interest in identifying small molecule ligands for G-protein coupled receptors (GPCRs) as nearly 50% of all FDA-approved drugs target these important receptor proteins. […] Amongst the dopamine receptors (DARs), the D2 is arguably one of the most validated drug targets in neurology and psychiatry. For instance, all receptor-based antiparkinsonian drugs primarily work via stimulating the D2 DAR, whereas all FDA-approved antipsychotic agents are antagonists of this receptor. The D2 DAR is also therapeutically targeted in other disorders such as restless legs syndrome, tardive dyskinesia, Tourette's syndrome, and hyperprolactinemia. […] This is an orthogonal assay to test the lead compounds against the D2 receptor, using a beta arrestin assay. NIH Molecular Libraries Probe Production Network [MLPCN] NIH Chemical Genomics Center [NCGC] Grant: NS0676421 PI Name: David Sibley, National Institutes of Neurological Disorders and Stroke
DiscoveRx D2 cells were thawed from frozen stock and seeded at 2,100 cells/ 3 uL/well media (DiscoveRx Plating Reagent 2) with MultiDrop Combi dispenser (Thermo Scientific, Logan, UT) onto white tissue culture treated 1536-well Aurora plates (Brooks Automation, Chelmsford, MA) and allowed to attach overnight at 37 deg C, 5% CO2. Next, 23 nL/well of compound solutions in DMSO were added with a pintool transfer (Kalypsis, San Diego, CA). As the positive control, 1 uL/well dopamine (EC100, 57 uM final concentration) diluted in buffer (HBSS + 10 mM HEPES + SMB + 0.1% Tween-20) was dispensed to 1 column of each plate. The rest of the plate was dispensed with buffer only, 1 uL/well as well. The cells were stimulated by compounds or dopamine control for 90 minutes at 37 deg C, 5% CO2, after which 1.5 ul/well of DiscoveRx detection reagent was added with BioRAPTR FRD dispenser. The detection reagent was prepared by mixing of Galacton Star Substrate, Emerald II solution and PathHunter buffer (supplied by the assay kit) together at 1:5:19 proportion accordingly just prior to dispensing. The plates were incubated at ambient temperature for 1 hour and then the luminescent signal was read on ViewLux plate reader (PerkinElmer, Waltham, MA).
For orientation: Recruitment of arrestin is a read-out of receptor activation apart from second messengers.
With `CCN1C(=O)c2ccccc2[S@](=O)c2ccc(C(=O)NCc3ccc(F)cc3)cc21`, the Potency is 576 nM (active).
Under `CN1C(=O)c2ccccc2S(=O)c2ccc(C(=O)NCCc3cccs3)cc21` (configuration not stated) stands 913 nM (active).
Then `CCN1C(=O)c2ccccc2[S@](=O)c2ccc(C(=O)NCc3ccc(C#N)cc3)cc21`, with 257 nM (active); and `CN1C(=O)c2ccccc2[S@](=O)c2ccc(C(=O)NCCc3cccs3)cc21`, with 725 nM (active); and `CCN1C(=O)c2ccccc2[S@](=O)c2ccc(C(=O)NCc3ccc(OC)cc3)cc21`, with 1150 nM (active).
Then `CN1C(=O)c2ccccc2[S@](=O)c2ccc(C(=O)NCc3cccnc3)cc21`, with 2890 nM (active); and `CCN1C(=O)c2ccccc2[S@](=O)c2ccc(C(=O)N[C@H](C)c3ccc4ccccc4c3)cc21`, with 2890 nM (active); and `CCN1C(=O)c2ccccc2[S@](=O)c2ccc(C(=O)N[C@H](C)c3ccc(Br)cc3)cc21`, with 1290 nM (active).
Consider `CN1C(=O)c2ccccc2[S@](=O)c2ccc(C(=O)NCc3ccc(Br)cc3)cc21`, for which the Potency was 1020 nM (active).
Then `CCN1C(=O)c2ccccc2S(=O)c2ccc(C(=O)NCc3ccc(OC)cc3)cc21` (configuration not stated), with 2890 nM (active); and `CN1C(=O)c2ccccc2[S@](=O)c2ccc(C(=O)NCCN3CCCC3)cc21`, with 363 nM (active); and `CN1C(=O)c2ccccc2[S@](=O)c2ccc(C(=O)NCc3ccc(Cl)cc3)cc21`, with 2890 nM (active).
